We go through 61 molecules from PubChem BioAssay AID1347075 (National Center for Advancing Translational Sciences (NCATS), 2019).

Among all 400,000 compounds or so, about 5,500 (1.4%) were called active. Not shown: some 9% with an inconclusive outcome. The sample as a whole holds a higher share of actives than the screen did. A number with no mark means an inactive call. Calls come from the whole dose curve; as a rule, active = well fitted cell-killing curve with a large enough effect; inconclusive = small, poorly fitted or top-dose-only effect, or effect the other way; inactive = flat fitted curve, though single readings scatter.
% is set by controls: 0 for no effect and ±100 for the full control effect; potency is the fitted concentration of half-maximal effect.

This experiment is described as follows: qHTS assay for MDR1-selective chemotherapeutics: Primary screen using the parental adenocarcinoma cell KB-3-1. Note: nearly all actives have a fitted effect of over 60% in size. As to conditions: KB-3-1 viability, CellTiter-Glo ATP luminescence, 72 h; series mostly up to 46.1 µM; activity change, negative = cytotoxic: at the top concentration. In short, it runs like this:
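Using CellTiter-Glo luminescence, growth of non-resistant KB-3-1 adenocarcinoma cells is assessed 72 h after pin-tool compound addition at 37 °C. Normalized responses across the concentration series yield fitted curves.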
As for `COc1ccccc1CCNC(=O)C(=O)NCCC1CCCCN1S(=O)(=O)c1cccs1` (stereo unspecified), the “activity change, negative = cytotoxic” value was -17.7%.
Consider `COc1ccc(N(CC(=O)Nc2cc(OC)ccc2OC)S(=O)(=O)c2c(C)noc2C)cc1`, for which the Potency is 18.4 µM (active).
In the case of `COc1cc(/C=N/O)cc(Br)c1OCc1cccc(Cl)c1`, the Potency was 14.6 µM (active).
For the molecule `Cc1cc(C(=O)Nc2cccc(C(F)(F)F)c2)c2c(C)nn(-c3cccc(F)c3)c2n1`, the Potency was 18.4 µM (active).
In the case of `O=C(CSc1nc2c(c(=O)[nH]1)CN(Cc1ccc(F)cc1)CC2)Nc1ccccc1Cl`, the “activity change, negative = cytotoxic” value is -1.45%.
Same read-out and setting: the value for `COc1cc(NS(=O)(=O)c2cccs2)cc(OC)c1` was 7.71%.
On to `Cc1ccc(CN2CCC(CNC(=O)c3cnn(-c4ccccc4Cl)c3C3CCN(C(=O)OC(C)(C)C)CC3)CC2)cc1`, for which the “activity change, negative = cytotoxic” value was -10%.
On the same count and under the same terms, with `COc1ccc(Cl)cc1NC(=O)CN(C)C(=O)c1ccc2n[nH]nc2c1` the figure was 0.871%.
Take `Cc1ccc2oc(=O)c3cnn(CC(=O)N4CCN(c5cccc(Cl)c5)CC4)c3c2c1`: the “activity change, negative = cytotoxic” value was -1.01%.
`O=[N+]([O-])c1cc(Br)c(O)c(/C=N/Nc2nc3ccccc3s2)c1`: the Potency was 23.1 µM (active).
For `Cc1cccc(-c2nnc(SCC(=O)N3CCCc4ccccc43)o2)c1`, the “activity change, negative = cytotoxic” value was 0.542%.
On the same count and under the same terms, with `CCc1ccc(N(CC)C(=O)CCn2cnc3onc(-c4ccc(F)cc4)c3c2=O)cc1` the figure was 1.49%.
As for `CCCC1=Nc2cc(C(=O)NCc3ccco3)ccc2Sc2ccccc21`, the Potency was 5.8 µM (active).
Turning to `CN(C)CCCn1c(N)c(C#N)c2nc(C#N)c(C#N)nc21`, the Potency is 23.1 µM (active).
As for `Cc1ccc(-c2cc(=O)c3ccc(F)cc3[nH]2)cc1`, the “activity change, negative = cytotoxic” value is 0%.
Still for that read-out and setting: with `Cc1ccc2c(c1)c1c(c(=O)n(-c3ccccc3)c(=O)n1CC(=O)c1ccc(Cl)cc1)n2C` the figure was 5.37%.
The same measure, in the same setting: the value for `O=C(Nc1cccc(Cl)c1)c1csnn1` was 1.29%; that for `CCOC(=O)c1ccc(NC(=O)c2ncn(-c3ccccc3)n2)cc1` was -18.2%.
On the same count and under the same terms, with `O=C(OC/C=C/CSc1nnc(-c2cccc3ccccc23)o1)c1ccc(F)cc1` the figure was 19.6%.
As to `COc1cc(OC)c(N(C)C(=O)c2cc3c(=O)oc4ccccc4c3s2)cc1Cl`, the “activity change, negative = cytotoxic” value was -2.75%.
Still for that read-out and setting: the value for `Cn1c(=O)c2c(nc(SCC(=O)Nc3ccc(F)cc3)n2Cc2ccc(Cl)cc2)n(C)c1=O` was -5.05%.
Same read-out and setting: with `CC1(C(=O)Nc2cccnc2)Cc2c(-c3ccccc3)ccnc2O1` (stereo unspecified) the figure was -2.18%; with `O=C(CCc1nc(CN2CCN(S(=O)(=O)c3ccc(Cl)cc3)CC2)no1)N1CCCCC1`, 10.5%.
For the molecule `Cc1c(C(=O)Nc2ccccc2)sc2nc3n(c(=O)c12)CCCCC3`, the “activity change, negative = cytotoxic” value is 9.47%.
Consider `CCOC(=O)c1cccc(NC(=O)Cn2cnc3nc4c(cc3c2=O)CCCC4)c1`, for which the “activity change, negative = cytotoxic” value is 8.88%.
Turning to `COc1ccc(C(=O)/C=C/Nc2ccccn2)cc1`, the “activity change, negative = cytotoxic” value is -7.94%.
On the same count and under the same terms, with `COc1ccc(N2CCN(C(=O)COc3ccc4c(C)cc(=O)oc4c3)CC2)cc1` the figure was 14.4%; with `CC(=O)c1c(C)[nH]c(C(=O)COC(=O)CCOc2ccc(C)cc2)c1C`, -18.7%.
For the molecule `N#Cc1ccc(C(=O)Nc2nc(-c3cccs3)c(C(=O)C(F)(F)F)s2)cc1`, the Potency is 5.8 µM (active).
For the molecule `CN1CCN(c2ccc(NC(=O)c3ccc4c(c3)OCCO4)cc2Cl)CC1`, the “activity change, negative = cytotoxic” value was -15.3%.
With `COc1ccc(OC)c(-c2noc(N3CCN(c4cc(Cl)ccc4C)CC3)n2)c1`, the “activity change, negative = cytotoxic” value is 0.175%.
Turning to `Cc1ccc(NC(=O)Nc2sc3nc4n(c(=O)c3c2C)CCC(C)CC4)c(Cl)c1` (stereo unspecified), the “activity change, negative = cytotoxic” value is -1.46%.
For `CN(C)c1ccc(/C=c2\[nH]c(=O)/c(=C/c3ccc(N(C)C)cc3)[nH]c2=O)cc1`, the “activity change, negative = cytotoxic” value was 0.186%.
Same read-out and setting: with `O=C(Cc1ccccc1)N/N=C/c1ccc(Cl)cc1Cl` the figure was 0.793%; with `O=C(CO/N=C/c1ccccc1O)NNC(=O)c1ccccc1Cl`, -2.68%.
Regarding `O=S1(=O)CCOC[C@H](CC2CCCCC2)N1Cc1ccc(F)cc1`, the Potency was 16.4 µM (active).
In the case of `Cc1oc2ccc(O)c(CN3CCCCC3)c2c1C(=O)Nc1cccc(C(F)(F)F)c1`, the “activity change, negative = cytotoxic” value is -4.63%.
Take `Cc1cc2n(n1)C(c1cc(C(C)(C)C)c(O)cc1O)Nc1ccccc1-2` (stereo unspecified): the “activity change, negative = cytotoxic” value is 0%.
The same measure, in the same setting: with `CCN(Cc1ccccc1)Cc1c(O)ccc2c(=O)c(-c3ccc(Cl)cc3Cl)coc12` the figure was 1.32%; with `O=C(CN1CCCCCC1)Nc1ccc(S(=O)(=O)N2CCCCC2)cc1`, -4.68%.
As to `COc1ccc(C(=NN)c2ccc(OC)cc2)cc1`, the “activity change, negative = cytotoxic” value is 2.52%.
Still for that read-out and setting: the value for `COc1ccccc1CNC(=O)CCn1c(=O)c2ccccc2n(CC(=O)Nc2ccc(Br)cc2F)c1=O` was -26.4%; that for `COc1ccc(CNc2nc(-c3ccc(Cl)cc3)nn2C(=O)c2ccccc2)cc1` was -6.28%; that for `CC1CCCCC1NC(=O)COc1ccc(C#N)cc1` (stereo unspecified) was -9.11%.
`COc1cc2[nH]c(C)c(CCN3CCN(c4ccccc4)CC3)c2cc1OC`: the “activity change, negative = cytotoxic” value is 0%.
Take `O=C(NCCC1=CCCCC1)c1ccc2c(c1)N(Cc1ccccc1F)C(=O)c1ccccc1S2(=O)=O`: the “activity change, negative = cytotoxic” value is 4.55%.
Turning to `Cc1ccccc1CSCCNC(=O)C1CCN(S(=O)(=O)Cc2ccccc2)CC1`, the “activity change, negative = cytotoxic” value was 5.62%.
Turning to `CCOCCCNC(=O)c1c(NC(=O)Cc2coc3c(C)c(C)ccc23)sc2c1CCC2`, the “activity change, negative = cytotoxic” value was 6.28%.
As to `CSc1nc(-c2ccccc2)nc(C(Cl)Cl)n1`, the Potency is 2.91 µM (active).
Consider `C=CCn1c(SCC(=O)NCCCO)nc2sc3c(c2c1=O)CCC3`, for which the “activity change, negative = cytotoxic” value is 2.97%.
Consider `COc1ccc(-c2onc(C)c2C)cc1S(=O)(=O)NCC1CCN(Cc2cccc(F)c2)CC1`, for which the “activity change, negative = cytotoxic” value is -14.5%.
Still for that read-out and setting: with `COC(=O)C1(C)NC(c2ccc(C)cc2)C2C(=O)N(c3ccc(F)cc3)C(=O)C21` (stereo unspecified) the figure was -1.4%; with `O=C(Nc1nnc(Cc2ccc(Cl)cc2)s1)c1cccnc1`, 1.48%; with `CCOC(=O)c1cc2c(=O)n3ccccc3nc2n(Cc2ccco2)c1=NC(=O)c1ccc(F)cc1`, 13.8%.
On the same count and under the same terms, with `C/C=C/c1ccc(OCC(=O)OCC(=O)Nc2c(C)nn(-c3ccccc3)c2C)c(OC)c1` the figure was 3.03%.
On to `Cn1c2ccccc2c(=O)c2c(=O)n(Cc3ccco3)c(COc3ccccc3)nc21`, for which the Potency was 7.31 µM (active).
The same measure, in the same setting: with `COc1ccc(Nc2cc(C)nc(-n3nc(C)cc3C)n2)cc1` the figure was 0.731 µM (active).
On to `COc1ccc(-c2cc(NC=O)c3ncc(-c4cccc(C(=O)N(C)C)c4)n3c2)c(OC)c1`, for which the “activity change, negative = cytotoxic” value was -0.891%.
With `COc1cccc(-c2cnc3c(NC(C)=O)cc(-c4cccc(NC(C)=O)c4)cn23)c1`, the “activity change, negative = cytotoxic” value is 0%.
Regarding `c1ccc(-c2cc(N3CCCCC3)c3ccccc3n2)cc1`, the “activity change, negative = cytotoxic” value is -8.21%.
The same measure, in the same setting: the value for `C=CCn1c(CC(=O)Nc2cccc(OC)c2)nnc1SCC(=O)NC1CCCCC1` was 19%.
